The source of these data is the supplement of paper PMC6555819.

Holding throughout (experiment): PBM binding z-score (relative to random genomic background probes); higher = stronger binding; sequences stand for … in GC…GCGATTGACAGCGTAGAATGAAGG
Assay [1] concerns PPARg:RXRa DBDmut IVT, anti-RXR (DBD mutation: RXRa K156A/R161A, NR concentration 270 nM, RXRa partner concentration 90 nM). The gist of the method:
(§1)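 Antibodies against each partner of ligand-free nuclear receptor dimers (one per run) detected binding on custom Agilent 4×180K protein-binding microarrays after 1 h incubation. The double-stranded probes had 34-nt variable regions carrying direct-repeat seeds, single-nucleotide variants, half-site ablations and random human genomic background sequences. Binding z-scores, from regression-normalized fluorescence, use the random background probes as reference.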

In assay [2] the test system is PPARg:RXRa IVT, anti-PPARg (NR concentration 270 nM, RXRa partner concentration 90 nM). The method in brief:
as §1

Assay [3] concerns PPARg DBDmut:RXRa IVT, anti-PPARg (DBD mutation: PPARg1 K132A/R137A, NR concentration 270 nM, RXRa partner concentration 90 nM). The method in brief:
as §1

Assay [4] has as its system PPARg DBDmut IVT, anti-PPARg (DBD mutation: PPARg1 K132A/R137A, NR concentration 270 nM). The gist of the method: as §1
The test system of assay [5] is PPARg homodimer (NR concentration 180 nM). The gist of the method:
as §1

Assay [6] deals with PXR:RXRa (NR concentration 270 nM, RXRa partner concentration 90 nM). The method in brief:
as §1

The test system of assay [7] is PXR homodimer (NR concentration 270 nM). The method in brief:
as §1

Assay [8] has as its system RARa:RXR (NR concentration 270 nM, RXRa partner concentration 90 nM). The method in brief: as §1
Assay [9] has as its system RARa homodimer (NR concentration 270 nM). The gist of the method:
as §1

In assay [10] the test system is RARb:RXRa (NR concentration 270 nM, RXRa partner concentration 90 nM). The method in brief:
as §1

The subject of assay [11] is RARb homodimer (NR concentration 270 nM). The method in brief:
as §1

In assay [12] the test system is RARg:RXRa (NR concentration 270 nM, RXRa partner concentration 90 nM). The gist of the method: as §1
Assay [13] deals with RARg homodimer (NR concentration 270 nM). The gist of the method:
as §1

The subject of assay [14] is RXRa DBDmut IVT, anti-RXR (DBD mutation: RXRa K156A/R161A, NR concentration 90 nM). The method in brief: as §1
Assay [15] relates to RXRa homodimer (NR concentration 180 nM). The method in brief:
as §1

Assay [16] concerns THRa:RXRa (NR concentration 90 nM, RXRa partner concentration 90 nM). The gist of the method:
as §1

For assay [17], the system named is THRa homodimer (NR concentration 90 nM). The method in brief: as §1
The subject of assay [18] is VDR homodimer (NR concentration 270 nM). The method in brief: as §1

As for CGTCCAAGGTCAAAGGTGAGTGAAGAGATGACGG, the PBM binding z-score in assay [1] was 4.29; in assay [2], 5.13; in assay [3] it was 0.48; in [4], -0.248; in assay [5] it was 2.01; in [6], 5.5. The PBM binding z-score in assay [7] came out at 1.01; in [8] it was 7.17; in assay [9], 1.07; in assay [10], 5.55; in [11], 4.48; in assay [12], 6.91. Besides, the PBM binding z-score in assay [13] turned out to be 6.63; in assay [14], 3.77; in assay [15] it was 8.39; in [16], 4.4; in [17] it was 2.28; in [18], 2.92.
Take AGTCAAAGTTCATTTAGGTAACGTAAGATATGCT: the PBM binding z-score in assay [1] stood at 0.638; in assay [2], 3.21; in [3] it was 1.36; in [4] it was 1.51; in [5], 2.39; in [6], 5.45. Moreover, the PBM binding z-score in assay [7] was 8.27; in assay [8], 3.63; in assay [9] it was 1.4; in [10] it was 4.66; in assay [11], 3.77; in assay [12], 5.03. The PBM binding z-score in assay [13] came out at 5.39; in assay [14], 4.96; in assay [15], 4.35; in assay [16], 3.29; in assay [17], 1.03; in assay [18], 5.45.
As to TCTCGGATGACACGAAGGTCAGAGCTTTCCAGAG, the PBM binding z-score in assay [1] is 1.37; in [2], 0.539; in assay [3], -0.684; in assay [4], -0.814; in assay [5], 0.961; in assay [6], 1.62. Besides, the PBM binding z-score in assay [7] was 0.0323; in assay [8], 2.3; in assay [9], -0.214; in assay [10] it was 2.55; in assay [11], 3.15; in assay [12], 2.66. The PBM binding z-score was determined as 2.31 in assay [13]; 0.542 in [14]; 2.48 in [15]; 1.68 in assay [16]; 0.229 in assay [17]; 0.13 in assay [18].
In the case of CCAAGTTGGTCAGGAGGTCACACACCGGATATGA, the PBM binding z-score in [1] turned out to be 2.06; in [2], 3.44; in assay [3], 0.859; in assay [4] it was 0.385; in assay [5], 2.39; in [6] it was 4.24. Moreover, the PBM binding z-score in [7] stood at 0.876; in assay [8] it was 4.41; in [9], 0.729; in assay [10], 3.8; in assay [11], 4.38; in [12] it was 5.05. Moreover, the PBM binding z-score is 4.59 in assay [13]; 1.39 in assay [14]; 4.6 in assay [15]; 3.5 in [16]; 1.96 in [17]; 2.65 in assay [18].
Turning to ATCTCTAGGTAAAAGTACAGTGAATCCCGAGGAT, the PBM binding z-score in assay [1] is 1.64; in assay [2] it was 1.67; in assay [3], 1.14; in assay [4], 1.43; in assay [5], 0.118; in assay [6], -0.149. For the same sequence, the PBM binding z-score in assay [7] was 0.313; in assay [8], -0.057; in assay [9], 1.08; in assay [10], 0.298; in [11] it was -0.337; in assay [12] it was 0.567. The PBM binding z-score was 0.702 in assay [13]; -0.00884 in assay [14]; 0.199 in assay [15]; 0.284 in assay [16]; 0.0784 in assay [17]; 0.123 in assay [18].
Regarding GGAACGAGGGCAAAGTGGATAGCATCTGTCGACG, the PBM binding z-score in [1] turned out to be 3.95; in assay [2], 3.72; in assay [3], 0.652; in assay [4] it was 0.661; in [5], 1.42; in assay [6], 0.489. The PBM binding z-score in [7] was 0.241; in assay [8] it was 0.674; in assay [9] it was -0.182; in [10] it was 2.27; in [11], 1.05; in [12], 1.54. Also, the PBM binding z-score was 1.53 in assay [13]; 2.28 in assay [14]; 1.21 in assay [15]; 0.965 in assay [16]; -0.332 in [17]; 1.01 in assay [18].
Regarding GCTTGTAGATCAAGGATAAGAAAGACTAAGCTAA, the PBM binding z-score in assay [1] is 0.345; in assay [2] it was -0.0525; in assay [3] it was -0.469; in [4], -0.526; in assay [5], -0.571; in assay [6] it was -0.567. Also, the PBM binding z-score is -0.33 in [7]; -0.653 in [8]; -1.12 in assay [9]; -1.81 in [10]; -1.36 in assay [11]; -0.352 in assay [12]. Further, the PBM binding z-score in assay [13] was -0.0867; in assay [14] it was -0.727; in [15], -0.555; in [16], 0.0456; in assay [17] it was -0.696; in [18] it was -0.57.
As for TCTCGGAGGACATGAAGGTCAGAGCTTTCCAGAG, the PBM binding z-score in assay [1] is 2.01; in assay [2] it was 0.772; in assay [3], -0.736; in assay [4] it was -1.67; in assay [5], 0.875; in assay [6], 1.77. Also, the PBM binding z-score in [7] was determined as 0.899; in assay [8], 1.69; in [9], 0.0257; in assay [10] it was 2.63; in assay [11] it was 3.3; in [12], 2.47. Besides, the PBM binding z-score in assay [13] worked out at 2.57; in assay [14], 0.811; in assay [15] it was 1.44; in assay [16] it was 2.28; in assay [17], 0.338; in assay [18] it was 1.2.
